Active and inactive are the calls of the source.
Test system: Wnt5a (protein binding on small-molecule microarray)
Assay: small molecules binding Wnt5a protein – biophysical, small-molecule microarray, 635/667 nm fluorescence, primary screen (AID 1142);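 also: fluorescence read at 667 nm with signal to noise per printed feature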
Conditions: 635 nm fluorescence, higher = more signal

SMILES | composite z-score
CC(=O)OC[C@H]1O[C@@H](ON=C(C)C)[C@H](OC(C)=O)[C@@H](OC(C)=O)[C@@H]1OC(C)=O | 0.47
CC(C)=CCCC(C)=CCON=C1[C@H]2CCn3c(=O)n(-c4ccccc4)c(=O)n3[C@H]2[C@H](O)[C@@H]2O[C@H]12 | 0.0694
COC(=O)CC=C[C@@H](C)[C@@H](C=NOC[C@@H](C)[C@H](OCc1ccccc1)C(C)C)OC | 0.0814
CCOC(=O)CCN1C(=O)[C@H]2[C@H]3[C@H](O)[C@H](O)CC(=NO[C@@H]4O[C@H](CO)[C@@H](O)[C@H](O)[C@H]4O)[C@@H]3CC[C@H]2C1=O | 0.231
COC(=O)[C@H](C)NC(=O)CCC1CC(OC(=O)NCc2ccc3c(c2)OCO3)CC2(CCCC(COC(=O)NCCc3ccc(Cl)cc3)O2)O1 (some centres undefined) | -0.132
CC(CCN1CCCc2nc(C)c(C)cc21)=NOC[C@@H](O)COCc1ccco1 | 0.516
CC(CCN1CCCCc2nc(C)c(C)cc21)=NO[C@@H](C)c1cc(-c2c(C)cc(C)cc2C)no1 | -0.525
C[C@H]1CC[C@@H](C(=O)O)N[C@@H]1c1ccc(C#Cc2ccccc2)cc1 | 0.177
COc1ccc(O[C@H]2C=C[C@@H](c3ccccc3)O[C@@H]2COC(=O)NCc2cccc3ccccc23)cc1 | -0.092
CC(C)CON=C1C[C@@H](O)[C@@H](O)[C@@H]2[C@@H]3C(=O)N(C(C)(C)C)C(=O)[C@@H]3CC[C@@H]12 | 0.167
CC(C)CON=C1[C@H]2CCn3c(=O)n(C)c(=O)n3[C@H]2[C@H](O)[C@@H]2O[C@H]12 | 0.0208
CCOC(=O)CCN1C(=O)[C@H]2[C@H]3[C@H](O)[C@H](O)CC(=O)[C@@H]3CC[C@H]2C1=O | 0.352
CC1(C)O[C@H]2OC([C@H](O)CON3C(=O)c4ccccc4C3=O)[C@H](O)[C@H]2O1 (some centres undefined) | -0.0105
COc1cccc([C@H](O)Cn2cc(-c3ccc(CON=C(C)C)cc3)nn2)c1 | -0.0033
COCC#Cc1ccc([C@@H]2N[C@H](C(=O)O)CC[C@H]2C)cc1 | -0.0223
O=C1C[C@H](c2ccccc2)[C@H](c2ccc(Br)cc2)O1 | 0.0974
CCCNC(=O)OC[C@H]1O[C@H](CCON=C[C@@H](NS(=O)(=O)c2ccc(C)cc2)[C@H](C)C=CCC(=O)OC)C=C[C@@H]1Oc1ccc(OC)cc1 | -0.208
CCOC(=O)[C@H](Cc1ccccc1)NC(=O)CCC1CC(OC(=O)NCCc2ccc(F)cc2)CC2(CCCC(COC(=O)NCCOc3ccccc3)O2)O1 (some centres undefined) | 0.424

SMILES | composite z-score
C=CC[C@@H]1C=C[C@H](Oc2ccc(C)cc2)[C@@H](COC(=O)NCc2cccc3ccccc23)O1 | 0.243
O=C1C2=CC[C@H]3C(=O)N(C[C@@H]4CCCO4)C(=O)[C@H]3[C@H]2[C@H](O)[C@@H]2O[C@H]12 | 0.487
CSCC[C@@H]1NC(=O)CC=C[C@@H](C)COC(=O)[C@H](C)COC1=O | 0.624
COC(=O)[C@H](Cc1ccccc1)NC(=O)[C@@H](C)CO | 0.276
O=C1[C@H]2[C@H]3[C@H](O)[C@H](O)CC(=NOCc4ccccc4)[C@@H]3CC[C@H]2C(=O)N1c1cccc(Oc2ccccc2)c1 | -0.0001
CC(C)C(=O)N[C@H]1CCCN1C(=O)C=Cc1ccccc1 | 0.121
CCN1C(=O)[C@H]2[C@H]3[C@H](O)[C@H](O)CC(=NOCC(C)C)[C@H]3CC[C@H]2C1=O | -0.0772
C#CCCCON=C1[C@H]2CCn3c(=O)n(Cc4cc5c(cc4Cl)OCO5)c(=O)n3[C@H]2[C@H](O)[C@@H]2O[C@H]12 | 0.272
COC(=O)[C@H](C)NC(=O)CCC1CC(OC(=O)NCc2cccc3ccccc23)CC2(CCCC(COC(=O)NCCOc3ccccc3)O2)O1 (some centres undefined) | 0.029
CO[C@H]1COC(=O)CC=C[C@@H](C)COC(=O)[C@H]2CCCN2C(=O)CC=C[C@H]1C | 0.203
O=C1C[C@@H](O)[C@@H](O)[C@@H]2[C@@H]3C(=O)N(C4CCCCC4)C(=O)[C@@H]3CC[C@@H]12 | 0.0446
CN1CCc2nc(-c3ccccc3)c(-c3ccccc3)cc2C1 | 0.0321
CC(CCC(=O)OC[C@H]1O[C@H](C#Cc2ccccc2)C=C[C@@H]1Oc1ccc(C)cc1)=NOC(C)CN1CCCCc2nc(C)c(C)cc21 (some centres undefined) | -0.271
CO[C@@H]1C=CCC(=O)N[C@@H](C)C(=O)OC[C@@H](OC)[C@H](C)C=CCC(=O)OC[C@H]1C | 0.552
CO[C@@H]1[C@H](O)CO[C@H]1C=Cc1ccccc1 | -0.174
CO[C@H]1COC(=O)[C@H](CCSC)NC(=O)CC=C[C@@H](C)[C@H](OC)COC(=O)[C@@H](OCc2ccccc2)C=C[C@@H]1C | 0.211
COc1ccc(OC[C@H]2CN3[C@@H](CC[C@@H](C)[C@@H]3c3ccc(Br)cc3)C(=O)O2)cc1 | -0.144
COc1ccc(O[C@H]2C=C[C@@H](c3ccccc3)O[C@@H]2CO)cc1 | 0.0263

Test system: not listed separately
Assay: ATP-based viability of Huh7 replicon cells – cell-based, CellTiter-Glo luminescence, basal, 48 h, cytotoxicity control for HCV replication inhibitor project, primary screen (AID 1143);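 also: Huh7 hepatoma cells carrying a hepatitis C replication reporter with no stimulus; test concentration not given here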
Conditions: higher = more signal, called active from +8 up or from −8 down

SMILES | z-score
CC(=O)OC[C@H]1O[C@@H](ON=C(C)C)[C@H](OC(C)=O)[C@@H](OC(C)=O)[C@@H]1OC(C)=O | 0.238 (inactive)
CC(C)=CCCC(C)=CCON=C1[C@H]2CCn3c(=O)n(-c4ccccc4)c(=O)n3[C@H]2[C@H](O)[C@@H]2O[C@H]12 | -1.7 (inactive)
COC(=O)CC=C[C@@H](C)[C@@H](C=NOC[C@@H](C)[C@H](OCc1ccccc1)C(C)C)OC | -0.112 (inactive)
CCOC(=O)CCN1C(=O)[C@H]2[C@H]3[C@H](O)[C@H](O)CC(=NO[C@@H]4O[C@H](CO)[C@@H](O)[C@H](O)[C@H]4O)[C@@H]3CC[C@H]2C1=O | -0.784 (inactive)
COC(=O)[C@H](C)NC(=O)CCC1CC(OC(=O)NCc2ccc3c(c2)OCO3)CC2(CCCC(COC(=O)NCCc3ccc(Cl)cc3)O2)O1 (some centres undefined) | 0.173 (inactive)
CC(CCN1CCCc2nc(C)c(C)cc21)=NOC[C@@H](O)COCc1ccco1 | -0.244 (inactive)
CC(CCN1CCCCc2nc(C)c(C)cc21)=NO[C@@H](C)c1cc(-c2c(C)cc(C)cc2C)no1 | -3.04 (inactive)
C[C@H]1CC[C@@H](C(=O)O)N[C@@H]1c1ccc(C#Cc2ccccc2)cc1 | -7 (inactive)
COc1ccc(O[C@H]2C=C[C@@H](c3ccccc3)O[C@@H]2COC(=O)NCc2cccc3ccccc23)cc1 | -1.55 (inactive)
CC(C)CON=C1C[C@@H](O)[C@@H](O)[C@@H]2[C@@H]3C(=O)N(C(C)(C)C)C(=O)[C@@H]3CC[C@@H]12 | -2.95 (inactive)
CC(C)CON=C1[C@H]2CCn3c(=O)n(C)c(=O)n3[C@H]2[C@H](O)[C@@H]2O[C@H]12 | 0.736 (inactive)
CCOC(=O)CCN1C(=O)[C@H]2[C@H]3[C@H](O)[C@H](O)CC(=O)[C@@H]3CC[C@H]2C1=O | -0.19 (inactive)
CC1(C)O[C@H]2OC([C@H](O)CON3C(=O)c4ccccc4C3=O)[C@H](O)[C@H]2O1 (some centres undefined) | 0.929 (inactive)
COc1cccc([C@H](O)Cn2cc(-c3ccc(CON=C(C)C)cc3)nn2)c1 | -0.385 (inactive)
COCC#Cc1ccc([C@@H]2N[C@H](C(=O)O)CC[C@H]2C)cc1 | -1.23 (inactive)
O=C1C[C@H](c2ccccc2)[C@H](c2ccc(Br)cc2)O1 | -1.52 (inactive)
CCCNC(=O)OC[C@H]1O[C@H](CCON=C[C@@H](NS(=O)(=O)c2ccc(C)cc2)[C@H](C)C=CCC(=O)OC)C=C[C@@H]1Oc1ccc(OC)cc1 | -1.47 (inactive)

SMILES | z-score
CCOC(=O)[C@H](Cc1ccccc1)NC(=O)CCC1CC(OC(=O)NCCc2ccc(F)cc2)CC2(CCCC(COC(=O)NCCOc3ccccc3)O2)O1 (some centres undefined) | -0.715 (inactive)
C=CC[C@@H]1C=C[C@H](Oc2ccc(C)cc2)[C@@H](COC(=O)NCc2cccc3ccccc23)O1 | -2.06 (inactive)
O=C1C2=CC[C@H]3C(=O)N(C[C@@H]4CCCO4)C(=O)[C@H]3[C@H]2[C@H](O)[C@@H]2O[C@H]12 | -4.97 (inactive)
CSCC[C@@H]1NC(=O)CC=C[C@@H](C)COC(=O)[C@H](C)COC1=O | -1.67 (inactive)
COC(=O)[C@H](Cc1ccccc1)NC(=O)[C@@H](C)CO | -2.36 (inactive)
O=C1[C@H]2[C@H]3[C@H](O)[C@H](O)CC(=NOCc4ccccc4)[C@@H]3CC[C@H]2C(=O)N1c1cccc(Oc2ccccc2)c1 | -0.558 (inactive)
CC(C)C(=O)N[C@H]1CCCN1C(=O)C=Cc1ccccc1 | 0.623 (inactive)
CCN1C(=O)[C@H]2[C@H]3[C@H](O)[C@H](O)CC(=NOCC(C)C)[C@H]3CC[C@H]2C1=O | 0.306 (inactive)
C#CCCCON=C1[C@H]2CCn3c(=O)n(Cc4cc5c(cc4Cl)OCO5)c(=O)n3[C@H]2[C@H](O)[C@@H]2O[C@H]12 | 0.256 (inactive)
COC(=O)[C@H](C)NC(=O)CCC1CC(OC(=O)NCc2cccc3ccccc23)CC2(CCCC(COC(=O)NCCOc3ccccc3)O2)O1 (some centres undefined) | -2.56 (inactive)
CO[C@H]1COC(=O)CC=C[C@@H](C)COC(=O)[C@H]2CCCN2C(=O)CC=C[C@H]1C | 0.0653 (inactive)
O=C1C[C@@H](O)[C@@H](O)[C@@H]2[C@@H]3C(=O)N(C4CCCCC4)C(=O)[C@@H]3CC[C@@H]12 | 0.0366 (inactive)
CN1CCc2nc(-c3ccccc3)c(-c3ccccc3)cc2C1 | 0.55 (inactive)
CC(CCC(=O)OC[C@H]1O[C@H](C#Cc2ccccc2)C=C[C@@H]1Oc1ccc(C)cc1)=NOC(C)CN1CCCCc2nc(C)c(C)cc21 (some centres undefined) | -1.13 (inactive)
CO[C@@H]1C=CCC(=O)N[C@@H](C)C(=O)OC[C@@H](OC)[C@H](C)C=CCC(=O)OC[C@H]1C | -0.0206 (inactive)
CO[C@@H]1[C@H](O)CO[C@H]1C=Cc1ccccc1 | -0.536 (inactive)
